Data taken from paper PMC13494018.
Unmarked numbers belong to inactive results. How the calls were made is not given here.

B1: d8r1_design_ppi_217_dldesign_0_cycle1_af2pred (protein)
chain: GDAVMEAAAAISNAAAAAIAAAKADPAKADEALAAATATAKALADATGKPLVKAVAKGATARVAAVAAAVKAAA
B2: d8r1_design_ppi_1486_dldesign_0_cycle0_af2pred (protein)
chain: SEELEKAKEEARKARERLLRLAEEAAAVDPAVAAAGRNAAAGAEKLISTGSLGSARAGKAIAEAAARRAEAVLAAAAAA
B3: d8r1_design_ppi_655_dldesign_0_cycle0_af2pred (protein)
chain: SDAKAAAQAAKNGAESATEKANEYEAKGKATGDKALLAKAKTLYDSAATLYAFGTKESGGEYQANLDAAKAKAAAAAALLA
B4: d8r1_design_ppi_480_dldesign_0_cycle0_af2pred (protein)
chain: SEEEERRRRAEEAADEIVAAAKADPAAAAALAAEFVATSSEEERRLLANILAQKAFEDDAGLTALRAFSLALAEAVA
B5: d8r1_design_ppi_1245_dldesign_0_cycle0_af2pred (protein)
chain: SVAEQRAELAAIVDRTLAAAAAEDPRAAGRAGAAELARLLARSSDEVKPAANAAIAAFNTLIRDPAAGAAALEAVRAELA
B6: d8r1_design_ppi_1117_dldesign_0_cycle1_af2pred (protein)
chain: AAAEAQARALAAELLAEAFDDPELAARALALPPHHAAALAAGQIVAKKSDEEAAAAVARANQVHALAAAAAAAA
B7: d8r1_design_ppi_259_dldesign_0_cycle1_af2pred (protein)
chain: AAAAARLATALANAIAGTNTIKKASTAKSASQFLAASTDRLATLYAADPALVAKLRAAAAAAKAGVDAGLAAAKEALAAATAAG
B8: d8r1_design_ppi_763_dldesign_0_cycle1_af2pred (protein)
chain: MEKAKELAAKGDALEEEAAKATPEEAAKLYREASKYYAEAARLLLPLGDENPEIGKVVKELMAKASASYQKAVALEA
B9: d8r1_design_ppi_80_dldesign_0_cycle1_af2pred (protein)
chain: ETPEEKANALFRAFNNVATYAAAKVPALAAAAAAAIAASADPAKLGAAAAAFAAAAAATPAAAALGTSAQAIADKAVATAK
B10: d8r1_design_ppi_1413_dldesign_0_cycle1_af2pred (protein)
chain: GSLLEELAKKEEELKDEEKMLKAHENALEIGIKKAEEDPAKGAKILENLAKNAEAAAKKASPEIAKKFKELAERAKKAAKEAKKKAA
B11: d8r1_design_ppi_1429_dldesign_0_cycle0_af2pred (protein)
chain: SSLESEERLRRMAEGIAERTLRVVERLAKEDLETARRAAENTRGLLAKLGPVAAKIGEETWERAEAILAAIA
B12: d8r1_design_ppi_888_dldesign_0_cycle1_af2pred (protein)
chain: ATEEEKEKLKKLVEELLKAGKEGTVEEAKKAAEKLVEAAKKASLEAVLAGIAEVAKAAAELAKVNPEAAEVAREAAIELAKIALEKAD
B13: d8r1_design_ppi_877_dldesign_0_cycle0_af2pred (protein)
chain: ALRAATEALLAEAERLREEILELGRAAESESVRNFAEGVAREVERLIAEAKAAAADPEAALALAQAALRTAREGLAGVRALTAAKAE
B14: d8r1_design_ppi_156_dldesign_0_cycle1_af2pred (protein)
chain: MEEEKKKEEEEQKEAERMAKALENAIDAIEARVKAAPAAEQPALAKAADNAAAAADVLKKKDPELGQKVKDRANAVLAAARAK
B15: d8r1_design_ppi_271_dldesign_0_cycle1_af2pred (protein)
chain: ADAALAALIAEAAQAAYDDGPRGIAALAGALLRAFPSLSAETLAAIIAATAADPAAAAALIAALAAAHPEAAPALAAELRALLAELA
B16: d8r1_design_ppi_179_dldesign_0_cycle0_af2pred (protein)
chain: STAARNAAAGIAAAAKENPKSGAKLGKGAIDVLAKKDKKEAAEAAKLAAEQAKAAGKEEVAKEMEELAKKVEAEI
B17: d8r1_design_ppi_290_dldesign_0_cycle0_af2pred (protein)
chain: SREEAERLKEEIERLAREGIAGDAETAARAMREIHELAIRSTELDPEDAAEVNQKAAEAMLRVGDAREAMLAA
B18: d8r1_design_ppi_978_dldesign_0_cycle1_af2pred (protein)
chain: MKHLEEQRKAAEKVAEKAAKEAEKEIAKVVSEEEAKKLAEKLKEQSKTSNELLVEKHKDLPVEEIEKLAERNAKGLALRALAIAKE
B19: d8r1_design_ppi_460_dldesign_0_cycle1_af2pred (protein)
chain: DETGERKATALAAISATVAAAKAAIDANAADPAAAQAALDAAKKALAAIAAKSGLPSVKGVAETAAKKLAAYATAVAAAAA
B20: d8r1_design_ppi_705_dldesign_0_cycle0_af2pred (protein)
chain: MTPSTRAMLHIGRANAAAQALAADPAAAAAAVAEEMAAAAREAAKASPEVREQNLRAMDAAVAALKAANPAVGAAARAAMEEELARL
B21: d8r1_design_ppi_1459_dldesign_0_cycle1_af2pred (protein)
chain: EKAEKLRKLAKKLKELGKKIAEGDEEEAKKAAKEAAKAAREAGKISPQGKTLEYLGKKTEEAAKAGDKKTAASLADAAAALMEALAD
B22: d8r1_design_ppi_433_dldesign_0_cycle0_af2pred (protein)
chain: SEEEERKEIEEEGRAMARALRTSARHHAELAKKDPAAGRAAFDADAAAIRAGATPEQQPLVDAAVAEGRALLDAVEAAL
B23: d8r1_design_ppi_1301_dldesign_0_cycle1_af2pred (protein)
chain: AENEADFNALKRVAQSILDRAAELAAAGADRALVERLAASAVQAAELAAEEGTPEEGAALIAETRAAVAAVLAA
B24: d8r1_design_ppi_1034_dldesign_0_cycle1_af2pred (protein)
chain: DQAFTDAAAAAKALAAIPKYKALGDSLAARVAALAAAAAAARAAGAADPATAAEDAAAAAALAAAAKNIGDFAKAMLKAIEEDE
B25: d8r1_design_ppi_136_dldesign_0_cycle1_af2pred (protein)
chain: SAAEEAARKSLFAVADSILAANLARAKAAAAAGDAAAAAAALQNTRDGGEMVTKMALARGDEETAAELAARFAAAAAEIAAILAA
B26: d8r1_design_ppi_723_dldesign_0_cycle0_af2pred (protein)
chain: GGKSIAEIARIHGARTAAAVLAETGDAAAAAKIKAVAEKAAKEIEKASDNYDKMAEIFRKMVEEIEKITAAAKAAAA
B27: d8r1_design_ppi_1244_dldesign_0_cycle0_af2pred (protein)
chain: EEEEKEEKETYEKAYYLAKAAINAVNTGKEAAVASGKAALIAAGKLIPEWAAEAKAAKTAEEIKAVAEKLAEAAKKKIE
B28: d8r1_design_ppi_1231_dldesign_0_cycle1_af2pred (protein)
chain: MTEEEMAALVQAARDAAKAAAAAAGPAVAPTMAAMVALAEEERDNPGELESIAQSVATAAARAVAAAAAAA
B29: d8r1_design_ppi_473_dldesign_0_cycle1_af2pred (protein)
chain: STAEYLAQQQAALDATLAALDAAAAAVRTSAAGKALGDAAKKAMEIAKKLPVSVQLAVAQNQLAALQAAL
B30: d8r1_design_ppi_1032_dldesign_0_cycle0_af2pred (protein)
chain: SEEEENKEKAEALEKAAKNTTAIGDEKAAKDAAGKEKGAKAYNGAAALYEAAAKVSSPERAKEFKAKAAEAKAKAAAAQAAAAA
B31: d8r1_design_ppi_1086_dldesign_0_cycle1_af2pred (protein)
chain: AAAAVAAAAAAGGEAAMAEFLDLSNPEQGKELKDKAAAKVAALAAANPAVAAQINAAYNAQLARGKALAAEARADK
B32: d8r1_design_ppi_1247_dldesign_0_cycle1_af2pred (protein)
chain: SSNKETSKLIREAMKIIGESLAAARAAVAAGDKAAAQAAVDAGVAKIEELAKKSKDPATKETLLKLAENLRRQGARVIA
B33: d8r1_design_ppi_1212_dldesign_0_cycle1_af2pred (protein)
chain: AAALAEKLVATALAIGDAVLKKYPEAFGAKLAAARALIAADPVAGIRALGEAAAEVAPAEIAPGIRSMLNAIADRAAELLA
B34: d8r1_design_ppi_860_dldesign_0_cycle1_af2pred (protein)
chain: DEAYELAAKALAEAAKLRAAADAALAAAGAAGAVEAAALFTAAVKVLEETAKKLKELGSSLGDFTAAAAEREAARAAARIAAALA
B35: d8r1_design_ppi_1358_dldesign_0_cycle1_af2pred (protein)
chain: AAAESAALAAALAALRKTEVGPFARQYIIYRLLAQVAEAKGDEETAKRAKAKAEELAKAYPEAAAAADAALALAQAALAA
B36: d8r1_design_ppi_660_dldesign_0_cycle1_af2pred (protein)
chain: EQAELEALAAAAKAAAAQAYALALASRAQAPAAYAALQQAFALAAQLPEEVAAELKAAAAQALADGLLAREKAE
B37: d8r1_design_ppi_312_dldesign_0_cycle1_af2pred (protein)
chain: ALEEALRATAALVGTASQILAKEDPALAKEVAARILATAVKDPAEAAKLLKEVAKEAKERGWPAAEYYAAAAEALKAAAEA
B38: d8r1_design_ppi_178_dldesign_0_cycle1_af2pred (protein)
chain: ATEAVAQAIVLAAKRAAALPNAATAVANLAALVALLIEDPRVAEGAVEGAKEAAKALEAAGRTEEAKALLSAAEAAVAETAAKRA

Molecular target: PDL1, Q9NZQ7
Sequence (Q9NZQ7 whole entry): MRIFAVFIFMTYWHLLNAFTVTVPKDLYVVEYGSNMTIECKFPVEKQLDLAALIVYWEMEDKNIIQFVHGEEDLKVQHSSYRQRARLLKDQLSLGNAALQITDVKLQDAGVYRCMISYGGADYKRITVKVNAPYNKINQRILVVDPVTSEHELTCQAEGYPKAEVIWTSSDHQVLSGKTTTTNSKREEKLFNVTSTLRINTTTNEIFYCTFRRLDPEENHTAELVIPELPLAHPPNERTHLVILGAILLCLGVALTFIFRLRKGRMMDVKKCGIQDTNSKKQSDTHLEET

| Binder | binding in a display sort |
| --- | --- |
| B1 | not found |
| B2 | not found |
| B3 | not found |
| B4 | not found |
| B5 | not found |
| B6 | not found |
| B7 | not found |
| B8 | not found |
| B9 | not found |
| B10 | not found |
| B11 | not found |
| B12 | not found |
| B13 | not found |
| B14 | not found |
| B15 | not found |
| B16 | not found |
| B17 | not found |
| B18 | not found |
| B19 | not found |

| Binder | binding in a display sort |
| --- | --- |
| B20 | not found |
| B21 | not found |
| B22 | not found |
| B23 | not found |
| B24 | binds (active) |
| B25 | not found |
| B26 | not found |
| B27 | not found |
| B28 | not found |
| B29 | not found |
| B30 | not found |
| B31 | not found |
| B32 | not found |
| B33 | not found |
| B34 | not found |
| B35 | binds (active) |
| B36 | not found |
| B37 | not found |
| B38 | not found |
